Screen size: about 360,000 compounds; about 2,400 (0.67%) were called active.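 Rule for the calls: active = compounds whose normalised, plate-corrected inhibition of enzyme fluorescence in the single-dose primary screen is 50% or more; inactive = the rest.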 Shown is part of a subset that was picked to be rich in actives.

In the test the target is Fatty acid synthase (Homo sapiens) (UniProt P49327). Nature of the test: FAS thioesterase domain inhibitors, primary screen, biochemical, fluorescence intensity, uHTS (AID 602261).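 Note: 0% = DMSO with enzyme and 100% = substrate without enzyme.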 The conditions noted are these: recombinant FAS-TE, OMFH fluorogenic substrate, fluorescence endpoint; at 15 µM; active compounds read high.
Chain of Fatty acid synthase (Homo sapiens) (P49327 whole entry, looked up, the tested form may be a part): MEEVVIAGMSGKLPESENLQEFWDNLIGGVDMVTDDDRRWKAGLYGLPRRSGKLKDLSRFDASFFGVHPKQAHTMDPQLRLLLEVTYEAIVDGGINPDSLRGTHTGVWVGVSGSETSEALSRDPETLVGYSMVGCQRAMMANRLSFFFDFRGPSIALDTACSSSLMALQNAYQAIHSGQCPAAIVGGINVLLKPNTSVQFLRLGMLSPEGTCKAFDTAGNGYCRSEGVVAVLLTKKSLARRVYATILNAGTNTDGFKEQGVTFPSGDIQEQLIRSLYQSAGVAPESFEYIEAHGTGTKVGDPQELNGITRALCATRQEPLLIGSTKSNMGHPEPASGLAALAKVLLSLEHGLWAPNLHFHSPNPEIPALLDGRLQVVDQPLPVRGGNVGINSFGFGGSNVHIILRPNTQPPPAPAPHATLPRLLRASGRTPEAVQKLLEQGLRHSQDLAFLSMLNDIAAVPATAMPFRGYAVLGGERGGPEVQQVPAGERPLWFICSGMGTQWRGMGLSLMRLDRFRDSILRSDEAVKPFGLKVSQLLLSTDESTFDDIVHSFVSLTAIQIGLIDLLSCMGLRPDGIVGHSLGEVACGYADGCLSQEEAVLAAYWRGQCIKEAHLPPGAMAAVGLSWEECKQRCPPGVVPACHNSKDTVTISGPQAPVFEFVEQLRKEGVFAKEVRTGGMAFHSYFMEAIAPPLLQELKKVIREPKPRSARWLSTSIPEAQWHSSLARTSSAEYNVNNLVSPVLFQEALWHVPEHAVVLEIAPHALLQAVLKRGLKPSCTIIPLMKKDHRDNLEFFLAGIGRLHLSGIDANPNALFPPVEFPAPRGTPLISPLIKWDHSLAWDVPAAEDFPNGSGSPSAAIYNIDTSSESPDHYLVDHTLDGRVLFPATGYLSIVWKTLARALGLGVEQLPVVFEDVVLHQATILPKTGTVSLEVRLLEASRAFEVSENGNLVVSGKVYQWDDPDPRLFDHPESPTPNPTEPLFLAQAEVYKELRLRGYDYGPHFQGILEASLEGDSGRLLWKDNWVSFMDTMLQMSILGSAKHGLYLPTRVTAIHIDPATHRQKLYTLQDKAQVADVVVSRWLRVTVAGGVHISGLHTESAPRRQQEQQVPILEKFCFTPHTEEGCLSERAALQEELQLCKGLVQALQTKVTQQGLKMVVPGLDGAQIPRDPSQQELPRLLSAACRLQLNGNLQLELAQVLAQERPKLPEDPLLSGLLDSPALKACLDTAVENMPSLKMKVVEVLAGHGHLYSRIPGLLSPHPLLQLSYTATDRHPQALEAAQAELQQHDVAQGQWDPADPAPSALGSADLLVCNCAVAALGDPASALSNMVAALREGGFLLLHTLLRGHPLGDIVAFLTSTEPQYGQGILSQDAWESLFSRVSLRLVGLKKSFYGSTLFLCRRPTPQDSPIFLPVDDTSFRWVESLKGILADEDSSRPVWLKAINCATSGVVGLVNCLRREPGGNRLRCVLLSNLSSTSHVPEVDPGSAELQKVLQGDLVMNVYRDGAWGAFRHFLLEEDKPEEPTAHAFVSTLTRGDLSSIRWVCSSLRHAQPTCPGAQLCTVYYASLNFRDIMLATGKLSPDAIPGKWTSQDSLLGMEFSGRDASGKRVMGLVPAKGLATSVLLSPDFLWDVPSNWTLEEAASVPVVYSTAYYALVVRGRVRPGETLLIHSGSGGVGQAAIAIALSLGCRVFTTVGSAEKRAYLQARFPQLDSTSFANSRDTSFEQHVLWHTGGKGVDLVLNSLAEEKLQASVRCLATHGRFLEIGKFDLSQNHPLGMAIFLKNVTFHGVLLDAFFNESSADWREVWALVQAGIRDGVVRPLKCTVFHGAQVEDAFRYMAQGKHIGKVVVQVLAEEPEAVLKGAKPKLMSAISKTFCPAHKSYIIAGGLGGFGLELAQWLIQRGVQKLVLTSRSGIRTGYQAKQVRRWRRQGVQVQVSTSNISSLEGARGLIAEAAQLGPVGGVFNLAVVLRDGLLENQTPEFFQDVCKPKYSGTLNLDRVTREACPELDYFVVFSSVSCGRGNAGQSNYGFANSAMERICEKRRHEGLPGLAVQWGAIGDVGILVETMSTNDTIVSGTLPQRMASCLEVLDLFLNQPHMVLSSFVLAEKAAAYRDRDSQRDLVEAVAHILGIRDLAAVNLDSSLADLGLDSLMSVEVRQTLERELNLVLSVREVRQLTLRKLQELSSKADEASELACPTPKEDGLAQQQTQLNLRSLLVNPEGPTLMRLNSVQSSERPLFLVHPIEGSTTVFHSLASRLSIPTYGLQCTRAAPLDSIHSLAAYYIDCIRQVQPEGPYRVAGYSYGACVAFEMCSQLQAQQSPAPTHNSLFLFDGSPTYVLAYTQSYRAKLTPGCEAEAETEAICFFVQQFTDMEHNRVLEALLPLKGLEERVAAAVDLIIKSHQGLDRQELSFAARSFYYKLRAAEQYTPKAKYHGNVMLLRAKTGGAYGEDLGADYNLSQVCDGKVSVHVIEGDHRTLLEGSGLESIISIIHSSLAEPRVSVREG
By inhibition is commonly meant the change of the read-out against control, counted positive when it falls. With `COc1ccc2c(c1O)-c1cccc3c1[C@@H](C2)N(C)CC3`, the inhibition is -2.4% (inactive).
With `COc1cccc(C(c2nnnn2-c2ccc3c(c2)OCCO3)N2CCC3(CC2)C(=O)NCN3c2ccccc2)c1OC` (stereo not given) the figure was 62% (active); with `O=c1[nH]c2ccccc2n1C1CCN(C(c2ccccc2)c2nnnn2Cc2ccccc2)CC1` (stereo not given), 18.3% (inactive).
In the case of `COc1ccc(-n2nnnc2C(c2cccc3ccccc23)N2CCC(n3c(=O)[nH]c4ccccc43)CC2)cc1` (stereo not given) it was 87.1% (active).
With `c1cncc(CNCCc2c[nH]c3ccccc23)c1`, the inhibition was 5.2% (inactive).
With `O=C(O)CCn1cc(C=C2C(=O)NC(=S)NC2=O)c(-c2cccc(Br)c2)n1` the figure was -3.4% (inactive); with `CC(=O)c1ccc(OC(NC(=O)Cc2ccccc2)C(Cl)(Cl)Cl)cc1` (stereo not given), 11.2% (inactive).
With `O=C1C2(Cl)C3(Cl)C4(Cl)C(Cl)(Cl)C5(Cl)C3(Cl)C1(Cl)C5(Cl)C24Cl` (stereo not given), the inhibition is 72.1% (active).
As to `O=C(NC1CCCCC1)N1Cc2cc(N3CCCCC3)ccc2-n2nncc2C1`, the inhibition is -2.8% (inactive).
In the case of `CN(C)CC1CCCCC1OC(=O)c1ccc(Cl)c(Cl)c1` (stereo not given) it was -3.1% (inactive); in that of `O=c1[nH]c2ccccc2n1C1CCN(C(c2ccnc3ccccc23)c2nnnn2Cc2ccccc2)CC1` (stereo not given), 5.1% (inactive).
With `CCOC(=O)[C@]12Cc3ccccc3[C@H]1N(C1CCCCC1)C(=O)c1cc(OC)ccc12` the figure was 67.5% (active); with `CC(C)Oc1cccc(C(=O)C2CCCN(C3CCOCC3)C2)c1` (stereo not given), -0.1% (inactive); with `CCOc1ccc(CN(CCCl)CCCl)cc1C(=O)OC`, -5.1% (inactive).
With `COC(=O)C1=C(c2ccc3ccccc3c2)C[C@@H]2CC[C@H]1N2C(=O)NCCO` the figure was -1.8% (inactive); with `CCCCCCCCCCCCn1ccc(=N)cc1`, -0.8% (inactive); with `O=C1NCN(c2ccccc2)C12CCN(C(c1cccs1)c1nnnn1C1CCCCC1)CC2` (stereo not given), 14.5% (inactive).
Turning to `CCOC(=O)[C@]12Cc3cc(OC)ccc3[C@H]1N(C(C)C)C(=O)c1ccccc12`, the inhibition is 36.7% (inactive).
With `CCOC(=O)C(O)(c1ccc(N=Cc2ccccc2O)c(C)c1)C(F)(F)F` (stereo not given) the figure was -4.3% (inactive); with `Cc1ccc(-c2cc(C(=O)N3CCC4(CC3)OCCO4)no2)cc1`, 1.5% (inactive).

The values above are taken from PubChem BioAssay AID602261 (Sanford-Burnham Center for Chemical Genomics, 2012).
